Data: PubChem BioAssay AID493168 (National Center for Advancing Translational Sciences (NCATS), 2011)
Results filed as inconclusive are left out. Values without a mark were called inactive. Calls of active or inactive are those of the source. The call rests on the fitted dose curve; in most records, active means well fitted inhibition curve with a large enough effect; inconclusive means small, poorly fitted or top-dose-only effect, or effect the other way; inactive means flat fitted curve, though single readings scatter.

Target: Ubiquitin carboxyl-terminal hydrolase 2 (Homo sapiens) (UniProt O75604)
Sequence (O75604 whole entry, looked up): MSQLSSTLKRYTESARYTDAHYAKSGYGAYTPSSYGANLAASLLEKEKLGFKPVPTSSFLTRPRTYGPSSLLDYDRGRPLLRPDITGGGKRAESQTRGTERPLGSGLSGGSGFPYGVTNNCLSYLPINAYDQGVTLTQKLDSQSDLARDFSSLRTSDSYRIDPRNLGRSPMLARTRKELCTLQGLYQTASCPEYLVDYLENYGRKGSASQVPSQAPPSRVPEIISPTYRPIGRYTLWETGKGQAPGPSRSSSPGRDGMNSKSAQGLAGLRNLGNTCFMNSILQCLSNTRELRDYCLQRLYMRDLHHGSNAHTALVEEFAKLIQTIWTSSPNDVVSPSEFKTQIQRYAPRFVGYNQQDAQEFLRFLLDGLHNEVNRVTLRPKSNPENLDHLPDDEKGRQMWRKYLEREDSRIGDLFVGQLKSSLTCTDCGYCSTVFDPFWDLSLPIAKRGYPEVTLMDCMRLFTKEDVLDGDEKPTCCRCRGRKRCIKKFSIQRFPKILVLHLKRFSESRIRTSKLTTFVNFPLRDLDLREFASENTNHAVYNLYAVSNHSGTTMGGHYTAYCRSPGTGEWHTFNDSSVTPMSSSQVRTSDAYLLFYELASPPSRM
Assay: Confirmation Assay for Inhibitors of Ubiquitin-specific Protease USP2a Using CHOP2 as the Reporter; further: nearly all actives have a fitted effect of over 55% in size;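 on activity change, negative = inhibition: plate controls were DMSO wells for no effect and full inhibition by NEM control for full effect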
Conditions: USP2 core, Ub-CHOP2 coupled reporter fluorescence; series mostly up to 38.3 µM; activity change, negative = inhibition: at the top concentration
Summary of the method: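 Ub-CHOP2 cleavage coupled to reporter activation was read by fluorescence after 60 min at RT, with 25 nM final Ub-CHOP2 and substrate. Enzyme (10 nM final USP2 core) first sat 30 min with compound; data were normalized to NEM and fitted to concentration-response curves.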
Potency means the concentration at half of the fitted maximal effect.

Row | Structure (SMILES) | activity change, negative = inhibition [%] | Potency
1 | Cc1cc(N2CCOCC2)nc(SCC(=O)c2ccc(Cl)cc2)n1 | 5.19 | 
2 | O=C(Nc1ccc(Oc2ccc(Cl)cc2)cc1)c1ncn[nH]1 | 0.723 | 
3 | CCCNC(=O)CS(=O)Cc1nc(-c2ccccc2C)oc1C (stereo not given) | 1.7 | 
4 | Cc1c2c(=O)n(-c3nc4ccccc4s3)nc-2cc(O)n1Cc1ccccc1 | -15 | 
5 | COC(=O)c1cc2sc(Cl)cc2n1Cc1nc(-c2ccccc2)oc1C | 0.488 | 
6 | CCOc1ccc2nc(NC(=O)Nc3ccccc3)sc2c1 | -2.42 | 
7 | Nn1c(Nc2ccccc2)nc2ccccc2c1=O | 5.37 | 
8 | CC1(C)CC(=O)C2=C(C1)NCN(CCCN1CCOCC1)C2 | 0.351 | 
9 | O=C(OCC1OC(n2ncc(=O)[nH]c2=O)C(OC(=O)c2ccccc2)C1OC(=O)c1ccccc1)c1ccccc1 (stereo not given) |  | 13.1 µM (active)
10 | CCOC(=O)C(C)Sc1nnc(Cn2c(=O)sc3ccccc32)n1-c1ccccc1 (stereo not given) | -7.73 | 
11 | Cc1ccc(/C(N)=N/OC(=O)Oc2ccccc2)cc1 | -1.51 | 
12 | Cc1noc(/C=C/c2ccco2)c1S(=O)(=O)N1CCC(C(=O)N(C)Cc2ccccc2)CC1 |  | 14.7 µM (active)
13 | Cc1ccc2nc(NCCCNC(=O)c3cnccn3)c(C#N)cc2c1 | 2.19 | 
14 | Cc1sc2nc(CN3CCN(c4ccc(O)cc4)CC3)[nH]c(=O)c2c1C | -4.34 | 
15 | CSCCC(NC(=O)c1cc(C(C)(C)C)oc1C)C(=O)O (stereo not given) | -0.12 | 
16 | Cc1ccc2oc(=O)c3cnn(CC(=O)NCCCOC(C)C)c3c2c1 | 3.71 | 
17 | N#Cc1cccc(C(=O)N(CCc2ccccc2)Cc2cccs2)c1 | -0.668 | 
18 | Cc1c(NC(=O)c2ccc(COc3ccc4ccccc4c3)o2)c(=O)n(-c2ccccc2)n1C | -11.8 | 
19 | CN1CCN(S(=O)(=O)c2ccc(N3CCN(S(=O)(=O)/C=C/c4ccccc4)CC3)nc2)CC1 | -0.101 | 
20 | Cc1noc(C)c1NC(=O)Nc1ccc2c(c1)C(=O)N([C@H](C)CO)C[C@H](C)[C@@H](CN(C)S(=O)(=O)c1ccccc1)O2 | -1.29 | 

Row | Structure (SMILES) | activity change, negative = inhibition [%] | Potency
21 | O=C(Cc1ccccc1)Nc1cccc(N2CCCC2)c1 | -9.77 | 
22 | COc1cc2cc(CN(CCN3CCCC3)C(=O)Nc3ccc(F)cc3)c(=O)[nH]c2cc1OC | -7.19 | 
23 | CCCc1cc(=O)oc2cc(C)c(CN3CCCC3)c(O)c12 | -1.5 | 
24 | CC(NC(=O)COc1ccccc1-c1ccccc1)c1ccccc1 (stereo not given) | 2.1 | 
25 | CNc1sc(C(=O)c2ccc(F)cc2)c(N)c1-c1nc2ccccc2s1 | 0.605 | 
26 | O=C(COC(=O)c1ccc(NS(=O)(=O)c2cccs2)cc1)Nc1nc2c(F)c(F)c(F)cc2s1 |  | 6.56 µM (active)
27 | O=C(CSc1ccc(Br)c2cccc(Cl)c12)Nc1ccc(S(=O)(=O)Nc2nccs2)cc1 |  | 9.27 µM (active)
28 | COC(=O)C1CCN(C(=O)c2cc(-c3ccco3)nc3ccccc23)CC1 |  | 13.1 µM (active)
29 | Fc1ccc(-c2nnn(Cc3nc4ccccc4s3)n2)cc1 | -2.22 | 
30 | CCCCC(CC)CN=C(N)NC(N)=NCCCCCCN=C(N)NC(N)=NCC(CC)CCCC (stereo not given) |  | 4.65 µM (active)
31 | CSc1ncccc1C(=O)OCC(=O)N1CCOCC1 | -1.33 | 
32 | Cc1ccc(C)c(OCC(=O)Nc2cc(NC(=O)COc3cc(C)ccc3C)cc(C(=O)O)c2)c1 | -15.4 | 
33 | CCCOc1ccc(/C=C2\SC(=S)N(CC3CCCO3)C2=O)cc1 (stereo not given) | -1.61 | 
34 | CCOC(=O)c1[nH]c2ccc(OC)cc2c1NC(=O)CCN1CCC(C)CC1 | -3.28 | 
35 | Cc1cc(SCC(=O)Nc2ccccc2)nc(C)n1 | -0.745 | 
36 | CC(C)Oc1ccc(C(=O)Nc2ccc(N3CCCC3)cc2)cc1 | -1.01 | 
37 | O=C(Nc1cccc(Cl)c1)Nc1nnc(CC2=CCCCC2)s1 | 1.35 | 
38 | CCOc1ccc(C(=O)c2ccc(OCC)c(N)c2)cc1N | -1.17 | 
39 | C#CCOCCOCCOCCNc1nc(N2CCN(C(=O)CCCCCCCCCCNC(=O)[C@@H](CCC(=O)O)n3cc(CCCCCN)nn3)CC2)nc(N2CCN(C(=O)CCCCCCCCCCNC(=O)[C@H]([C@@H](C)CC)n3cc(CCCCCN)nn3)CC2)n1 |  | 11.7 µM (active)
40 | OCCN(Cc1ccccc1)c1ncnc2sccc12 | 5.49 | 
